Source: PubChem BioAssay
PNC inhibitor: High Content Assay for Compounds that inhibit the Assembly of the Perinucleolar Compartment. 140,000 tested, 3.1% active. activity change (PNC), negative = inhibition, % at 10 µM. PC3M PTB-GFP, PNC prevalence imaging, 16 h; stronger effect = lower value. AID 2417, 2010;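 active = readout at or below -70, meaning at least 70% loss of cells showing the perinucleolar compartment, a nuclear body marking cancer cells; inconclusive = readout between -30 and a set limit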;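 note: plate controls were DMSO wells for no effect and camptothecin positive control wells for full effect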
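PC3M cells stably expressing PTB-GFP, 750–1000 cells/well, treated 16 h at 37 °C with compound (23 nl of library stock), in duplicate. After paraformaldehyde fixation and Hoechst stain, imaged at 20x; PNC prevalence scored by image analysis.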
ALDH1A1 block: qHTS Assay for Inhibitors of Aldehyde Dehydrogenase 1 (ALDH1A1) | Aldehyde dehydrogenase 1A1 (Homo sapiens), P00352 | Purified ALDH1A1, NADH fluorescence, propionaldehyde substrate | Potency, µM (highest dose often 75.3 µM), inactives show at the highest dose activity, negative = inhibition, actives largely listed as inhibitors | 220,000 tested, 7.3% active | AID 1030, 2008;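 note: potency is the fitted concentration of half-maximal effect; plate controls were no enzyme wells and a reference inhibitor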
HPGD inh: qHTS Assay for Inhibitors of HPGD (15-Hydroxyprostaglandin Dehydrogenase); 15-hydroxyprostaglandin dehydrogenase [NAD(+)] (Homo sapiens), P15428; 150,000 tested, 4.3% active; Potency, µM, for inactives: at the highest dose activity change, negative = inhibition, actives largely listed as inhibitors; purified HPGD, NADH fluorescence kinetic, PGE2 substrate; note: potency is the fitted concentration of half-maximal effect
Target sequence (P15428 whole entry, looked up): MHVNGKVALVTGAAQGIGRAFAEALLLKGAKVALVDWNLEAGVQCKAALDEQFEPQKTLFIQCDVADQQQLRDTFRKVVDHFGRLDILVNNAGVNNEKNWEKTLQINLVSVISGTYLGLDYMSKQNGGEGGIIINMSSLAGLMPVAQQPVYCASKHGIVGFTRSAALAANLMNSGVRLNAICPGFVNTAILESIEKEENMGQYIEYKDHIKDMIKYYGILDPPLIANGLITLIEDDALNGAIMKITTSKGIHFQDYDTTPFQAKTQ
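20 nM HPGD preincubated 15 min at room temperature with compound in 50 mM Tris-HCl pH 8, 0.01% Tween 20. Started with 1 mM NAD+ and 30 uM prostaglandin E2; NADH fluorescence (360/450 nm) read 5 times over 30-s intervals, last minus first.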
Starred values were filed as active, the others as inactive; u = inconclusive; x = no result given; [ ] = another dose, or the depositor's remark. Hits are enriched below; roughly 11% of the tested compounds scored in any of these assays. Unless noted, calls come from the whole dose curve; as a rule, active = well fitted inhibition curve with a large enough effect (not every such curve was filed as active); inconclusive = small, poorly fitted or top-dose-only effect, or another doubt; inactive = no such curve, though single readings can be large or run the other way. Unless noted, % is set by controls: 0 for no effect and ±100 for the full control effect.

SMILES	PNC inhibitor	ALDH1A1 block	HPGD inh
CSc1ccc(/C=N/NC(=O)CN2CCN(Cc3ccc(C)cc3)CC2)cc1	u	-2%	x
CCc1nc(Nc2ccc(OC)c(OC)c2)c2nnn(Cc3ccccc3Cl)c2n1	-119*	u	u
O=C(CSc1nnnn1C1CCCCC1)NCc1cccs1	x	-4%	x
CCCn1c2c(c(O)c(C(=O)NC)c1=O)CCCC2	196	-11%	-17%
Cc1c2cccc(Sc3ccccc3)c2c2c3c(cccc13)[S+](c1ccccc1)C2 (stereo unspecified)	x	-10%[13.5 µM]	-8%
CCOc1ccc(-c2ccc(SCC(=O)N3CCN(c4ccccc4)CC3)nn2)cc1	50	18µM*	-4%
Cc1nc(SCC(=O)c2ccc(F)cc2)n[nH]1	u	4.5µM*	10µM*
COc1cc(C(=O)NC(c2ccccc2)c2ccccc2)cc(Cl)c1OC	u	2µM*	-2%
C=CCOC(=O)N[C@H](C[N+](=O)[O-])c1ccccc1	x	9%	-11%
CCOc1ccc(NC(=S)NNC(=S)Nc2cccc(C(F)(F)F)c2)cc1	x	1.3µM*	x
COC(=O)c1sc(NC(=O)c2cc(-c3ccccc3)nc3ccccc23)c(C#N)c1C	19	14µM*	3.5µM*
N#CCCN(CCC#N)C(=O)COc1ccc(Cl)cc1Cl	22	-6%	0%
CC(C)c1nc(N2CCN(C(=O)c3ccco3)CC2)c2c3c(sc2n1)CCCC3	-16	u	u
Cc1cccc(Nc2nc3ccccc3s2)c1C	u	4%	-11%
O=C(c1ccc(Oc2ccccc2)cc1)c1nc2c(n1O)CCCC2	-29	u	-28%
CCOc1ccc(/C=C2/C(=O)N(c3ccc(OC)cc3)C(=S)N2CC(=O)OC)cc1OCC	57	u	-21%
Cc1ccc2nsnc2c1S(=O)(=O)N(Cc1ccco1)Cc1cc2ccc(C)c(C)c2[nH]c1=O	-82*	u	-15%
NS(=O)(=O)c1ccc(NCc2ccccc2OCc2ccc(F)cc2)cc1	u	12%	-15%
CCc1nnc(NC(=O)CSc2nnc(COc3ccccc3)n2-c2ccc(C)cc2)s1	23	14%	-2%
C#CCCCO/N=C1/C[C@@H](O)[C@@H](O)[C@@H]2[C@@H]3C(=O)N(Cc4ccc5c(c4)OCO5)C(=O)[C@H]3CC[C@H]12	x	-6%[13.5 µM]	x
O=C(O)C(S)[C@@H](S)C(=O)O (stereo partly specified)	x	3.5µM*	4.5µM*
O=C(Nc1ccccc1N1CCCC1)c1ccc(Br)o1	10	u	-6%
Cc1nc2nc(-c3ccccc3)[nH]n2c(=O)c1C	u	-10%	-21%
COc1ccc(COc2ccsc2C(=O)Nc2ccc(Cl)c(Cl)c2)cc1	29	6%	-20%
CCc1ccc(N2C(=O)CC(N3CCC(C(=O)OC)CC3)C2=O)cc1 (stereo unspecified)	-1	u	0%
SMILES	PNC inhibitor	ALDH1A1 block	HPGD inh
c1coc(-c2nnc(SCc3nc4ccccc4[nH]3)o2)c1	1	3%	-5%
O=C(Nc1cccc([N+](=O)[O-])c1)c1ccn[nH]1	x	2%	x
O=C(NCc1cccs1)C1CCC(CNS(=O)(=O)c2ccccc2)CC1 (stereo unspecified)	x	5µM*	x
COC(=O)C1=C(O)/C(=C\c2cc(C)n(-c3ccccc3F)c2C)N=C1C	x	11µM*	x
Cc1cccc(NC(=S)NC2CCCCCC2)c1C	-14	-6%	-10%
Cc1cccc(N2C(=O)/C(=C\c3ccc(OC(F)F)cc3)c3ccccc3C2=O)c1	-13	u	10µM*
O=C(COC(=O)c1cnccn1)NCc1ccc2c(c1)OCO2	x	2%	x
O=C1c2cccc3c(N4CCCCC4)ccc(c23)C(=O)N1c1ccccn1	97	u	-12%
O=C(/C=C/c1ccco1)c1ccc(O)cc1	x	15µM*	x
CCc1cccc(C)c1NC(=O)CSc1nnc(CCCOc2ccc(Cl)cc2Cl)n1C	-113*	11%	-6%
Cc1ccc(C(=O)NC(=S)Nc2ccccc2N2CCCC2)cc1[N+](=O)[O-]	9	20µM*	-12%
O=C(CSc1ccccn1)Nc1ccc2ccccc2c1	x	-7%	x
C/C(=N/NC(=O)Cc1cccs1)c1ccco1	u	u	-3%
Cn1c(Cc2csc(N)n2)nnc1SCC(=O)NC1CCCCC1	u	u	-9%
Cc1ccccc1-n1c(-c2ccco2)n[nH]c1=S	-114*	u	u
Cc1ccc(NC(=O)COC(=O)CCC(=O)c2ccc(Cl)cc2)cc1S(=O)(=O)N(C)C	u	-17%	x
CCOC(=O)C(=O)C1=C(N2CCOCC2)/C(=C\c2cccc([N+](=O)[O-])c2)CC1	-22	2.2µM*	32µM*
CC(C)CNc1oc(-c2ccco2)nc1C#N	-100*	u	u
C[C@@H](C1=C(CCN(C)C)Cc2ccccc21)c1ccccn1	x	-3%	-14%
COc1ccc(-c2noc(CN(C)S(=O)(=O)c3ccc(Cl)cc3)n2)cc1OC	-92*	7%	-11%
CCOC(=O)c1cccc(NC(=O)C2(S(=O)(=O)c3ccc(Cl)cc3)CC2)c1	20	-8%	-7%
O=C(CSc1ccsc1[N+](=O)[O-])N1CCN(c2ccccc2)CC1	4	u	-3%
O=C(NCc1cccc(CNC(=O)c2ccco2)c1)c1ccco1	u	u	14µM*
Cc1ccc(CNC(=O)c2cnccn2)cc1	28	3%	-29%
CC(C)Cc1nc2sc3c(=O)[nH]cnc3c2c2c1CCC2	u	-8%	u
SMILES	PNC inhibitor	ALDH1A1 block	HPGD inh
O=C(CCS(=O)(=O)c1cccc2nonc12)N1CC(=O)N(CCc2ccccc2)C(=O)C1	24	28µM*	1%
CCCC[C@@H](C=O)NC(=O)[C@H](CC(C)C)NC(=O)OCc1ccccc1	x	-15%	x
CC1=C(C)CC(C(=O)Nc2ccc3c(c2)OCO3)C(C(=O)O)C1 (stereo unspecified)	x	-16%	x
CCOC(=O)CSc1nc2ccccc2n1CC(=O)NC(C)(C)C	u	-5%	-4%
Cc1ccc(C2CC(C(F)(F)F)n3nc(C(=O)NCc4ccco4)cc3N2)cc1 (stereo unspecified)	29	-4%	-12%
O=C1C2Cc3c([nH]c4ccccc34)C(c3ccccc3)N2C(=O)C2Cc3c([nH]c4ccccc34)C(c3ccccc3)N12 (stereo unspecified)	x	4%[13.5 µM]	x
C/C=C1/C2C=C(C)CC1(N)c1ccc(=O)[nH]c1C2 (stereo unspecified)	x	3%	1%
CC1(OC(=O)C2CCCC2)C(=O)C=C2C=C(C3CC3)OC=C2C1=O (stereo unspecified)	x	-2%	-2%
COc1ccc(CC(=O)N2CCN(C(=O)c3ccco3)CC2)cc1	7	20µM*	u
NC(N)=NC(N)=Nc1c(F)c(F)c(F)c(F)c1F	x	3%[13.5 µM]	-7%
Cc1ccc(NCCNc2ccc(C)cc2)cc1	19	0%	-8%
